Screening data (PubChem BioAssay)
COUP-TFII inh: inhibitors of human COUP-TFII (NR2F2); P24468; HEK293T NGFI-A luciferase reporter, luminescence; inhibition, % at 8.6 µM; hit rate 0.7% among 370,000;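 active = inhibition above a per-plate cutoff, mean inhibition of test wells between control levels plus 3 SD, cut at about 38% in these data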;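 note: cells cotransfected with COUP-TFII expression vector driving the NGFI-A reporter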
GalR3 antag: blocks the human galanin receptor 3; AID 651719; inhibition, % at 3 µM; HEK293 GalR3-CNG cAMP membrane potential fluorescence; galR3 body fused to GalR1 C-terminus; O60755; hit rate 0.44% among 360,000;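 active = inhibition above the screen-wide average plus 3 SD, cut at about 13% in these data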;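 note: forskolin and galanin both at EC90 stimulate the cells; cAMP rise reported by CNG channel membrane potential dye signal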
Target sequence (O60755 1-299 limits assumed): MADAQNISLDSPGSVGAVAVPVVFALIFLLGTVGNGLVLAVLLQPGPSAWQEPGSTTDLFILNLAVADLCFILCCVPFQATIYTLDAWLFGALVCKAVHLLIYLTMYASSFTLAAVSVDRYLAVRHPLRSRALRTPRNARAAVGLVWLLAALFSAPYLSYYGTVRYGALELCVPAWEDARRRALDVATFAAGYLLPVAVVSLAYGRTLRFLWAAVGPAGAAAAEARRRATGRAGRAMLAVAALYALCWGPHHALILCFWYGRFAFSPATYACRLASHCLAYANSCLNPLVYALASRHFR
Gli-Sufu block: antagonists of Gli-Sufu signaling | Sufu-KO-LIGHT fibroblasts, Gli luciferase reporter luminescence | inhibition, % at 5 µM | hit rate 0.74% among 340,000;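 active = inhibition above about 55%, limit read from the data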
697 NFkB inh: inhibitors of the PMA/ionomycin-induced NF-kB reporter in 697 B cells. 697 B-cell NF-kB luciferase reporter, 16 h. inhibition, % at 4 µM. hit rate 0.33% among 330,000. AID 435022; in the data active = inhibition above about 35%
Jurkat NFkB inh: lowers PMA/ionomycin-induced NF-kB signal in Jurkat cells | PMA/ionomycin-induced NF-kB luciferase reporter, luminescence | inhibition, % at 4 µM | hit rate 0.53% among 330,000 | AID 435003; in the data active = inhibition above about 50%
Gal4-VP16 ctr: VP16 inhibition counter-screen for COUP-TFII. inhibition, % at 8.5 µM. hit rate 25% among 2,500. HEK293 Gal4-VP16 luciferase reporter, luminescence. shares compounds with COUP-TFII inh; in the data active = inhibition above about 13%
COUP-TFII conf: COUP-TFII (NR2F2) inhibition, confirmation assay | shares compounds with COUP-TFII inh | HEK293 NGFI-A luciferase reporter, luminescence | inhibition, % at 8.5 µM | hit rate 45% among 2,500 | AID 687008;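 active = mean inhibition over three repeats above a set limit taken from the earlier primary screen, cut at about 38% in these data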
Hits are given with their value; i = inactive; nt = no result shown. A selection: hits, their analogues and other compounds. The true share with any hit is near 2%.

SMILES | COUP-TFII inh | GalR3 antag | Gli-Sufu block | 697 NFkB inh | Jurkat NFkB inh | Gal4-VP16 ctr | COUP-TFII conf
COc1ccc(C[N+]2=C(N)N[C@@]3(C=C(C)Cn4c(=O)n(-c5ccccc5)c(=O)n43)C2)c(OC)c1 | i | nt | nt | nt | nt | nt | nt
COc1ccc2c(c1)CNC2CS(=O)(=O)NCc1ccccc1 (stereo not given) | i | nt | nt | nt | nt | nt | nt
Cc1sc(NC(=O)CN2CCOCC2)nc1-c1ccc2c(c1)CCN2S(=O)(=O)c1ccccc1 | 65 | i | i | i | i | i | 56
CN(Cc1ccc(OC(F)F)cc1)C(=O)c1cccc(S(=O)(=O)N2CCN(c3ccccc3)CC2)c1 | 66.7 | i | i | nt | nt | 13.2 | 55.4
CCN(CC)S(=O)(=O)c1ccc(Cl)c(NC(=S)NC(=O)C2CCCC2)c1 | 44 | i | i | i | i | i | i
CCn1cc(C(=O)O)c(=O)c2cnc(N3CCN(C(=S)Nc4ccccc4Cl)CC3)nc21 | i | i | i | i | i | nt | nt
COC(=O)[C@]12C[C@H](CC(=O)NCc3ccc(OC)c(OC)c3)C(=O)N(Cc3ccc(Cl)cc3Cl)C1=C[C@H](C1CCCC1)O[C@@H]2C | i | nt | nt | nt | nt | nt | nt
Cc1ccc(C(=O)Nc2nnc(-c3ccco3)o2)cc1 | i | i | i | i | i | nt | nt
CN(C)CCN1C(=O)c2oc3ccccc3c(=O)c2C1c1ccc(F)cc1 (stereo not given) | i | i | i | i | i | nt | nt
O=C(OC12CCCN(C1)/C(=C/c1ccncc1)C2)c1ccccc1 (stereo not given) | 45 | nt | nt | nt | nt | i | i
Cn1c(C(=O)NCc2ccc3c(c2)OCO3)cc2sccc21 | i | i | i | i | i | nt | nt
COc1ccc(-c2ccc([C@H]3[C@H]4C=CC[C@@H](C)[C@@H]4C(=O)N3Cc3ccccc3)c(F)c2)cc1 | i | i | i | i | i | nt | nt
C#CCN(C[C@@H]1[C@@H](OC(=O)NCc2ccccc2F)[C@@H](OC(=O)NCc2ccccc2F)Cn2c(=O)ccc(=O)n21)S(=O)(=O)c1ccc(C)cc1 | 63 | i | nt | nt | nt | 23 | i
COc1ccc(-c2nnc(SCC(=O)N/N=C(\C)c3ccc(-c4ccccc4)cc3)n2-c2ccc(C)cc2)cc1 | i | nt | nt | nt | nt | nt | nt
OC[C@@H]1CN(Cc2ccccc2)C[C@H](n2cnc3c(NCc4ccc(F)cc4)ncnc32)O1 | i | i | nt | nt | nt | nt | nt
CCOC(=O)N1CCN(C(=O)c2ccc3c(c2)N(Cc2ccc(F)cc2)CCS3)CC1 | 38 | nt | i | i | i | i | i
O=C(N[C@@H]1CCCc2c1cnn2-c1ccc(F)cc1F)c1ccccn1 | 38 | nt | nt | nt | nt | i | i
COc1ccc(OCC(=O)N2CCN(c3nnc(-c4ccc(C)cc4)c4ccccc34)CC2)cc1 | 38 | i | i | i | i | i | i
CN(C)c1cccc(/C=C2\CC3(OC(=O)c4cccc(F)c4)CCCN2C3)c1 (stereo not given) | i | nt | nt | nt | nt | nt | nt
c1ccc(OC2CCN(c3ncnc4sccc34)CC2)cc1 | 64 | nt | nt | nt | nt | i | 49
COc1ccc(CC(=O)OCC(=O)NC2CCCC(C)C2C)cc1OC (stereo not given) | 50.1 | i | i | i | i | i | i
O=C(c1ccccc1)C1CCN(c2ncnc3sccc23)CC1 | 74 | nt | nt | nt | nt | i | 62
CCC[C@H]1[C@@H](OC(=O)NCc2ccccc2)CC[C@@]23CCCN2C(=O)CCC[C@@H]13 | i | nt | nt | nt | nt | nt | nt
O=C(CN1CCOCC1)Nc1nc(-c2ccc3c(c2)CCN3S(=O)(=O)c2ccccc2)cs1 | 42 | i | i | i | i | i | i
COc1ccc(-c2nn(-c3ccccc3)cc2/C=C(/C#N)C(N)=O)cc1[N+](=O)[O-] | i | i | i | i | i | nt | nt
SMILES | COUP-TFII inh | GalR3 antag | Gli-Sufu block | 697 NFkB inh | Jurkat NFkB inh | Gal4-VP16 ctr | COUP-TFII conf
Cc1c(NC(=O)COC(=O)C23CC4CC(CC(O)(C4)C2)C3)c(=O)n(-c2ccccc2)n1C | 45 | i | i | i | i | i | i
COc1ccc(C(=O)C2(C(=O)Nc3cc(C)cc(C)c3)CC(c3ccccn3)=NO2)cc1 (stereo not given) | i | nt | nt | nt | nt | nt | nt
O=S(=O)(c1ccc(F)c(F)c1F)N1CCN(c2ncnc3sccc23)CC1 | 40 | i | i | i | i | i | i
CC(=O)CC[C@@H]1CC[C@]2(CCCN(S(C)(=O)=O)C2)O1 | i | nt | nt | nt | nt | nt | nt
O=C(OC1CCCCC1)c1ccc(NC(=O)C2CCCCC2)cc1 | i | i | i | i | i | nt | nt
Cc1cc(C(=O)CSc2nnc(-c3cccc(F)c3)n2N)c(C)n1Cc1ccc2c(c1)OCO2 | 44 | i | i | i | i | i | i
CCCCCCC(=O)N(O)C1CC(=O)N(c2ccc(Br)cc2)C1=O (stereo not given) | 40 | i | i | i | i | i | 52
CCN(C[C@H]1[C@@H](c2ccc(C3=CCCC3)cc2)[C@H](CO)N1C(=O)c1cccnc1)S(=O)(=O)c1ccccc1[N+](=O)[O-] | i | nt | nt | nt | nt | nt | nt
COc1ccccc1NC(=O)c1cccc(S(=O)(=O)N2CCN(c3ccccc3)CC2)c1 | 42.1 | i | i | i | i | i | i
COc1ccc2[nH]c3c(c2c1)CCN[C@]31C(=O)N(C)c2ccccc21 | i | nt | nt | nt | nt | nt | nt
C#CCN(C[C@@H]1[C@@H](OC(=O)Nc2cccs2)[C@@H](OC(=O)Nc2cccs2)Cn2c(=O)ccc(=O)n21)S(=O)(=O)c1ccc(C)cc1 | 76 | i | nt | nt | nt | 25 | 43
NC(=O)[C@H]1CC2(CC(c3cccc(NC(=O)COc4ccc(Cl)cc4)c3)=NO2)CN1C(=O)Cc1ccc([N+](=O)[O-])cc1 (stereo not given in full) | 74 | i | i | i | i | i | 66
CCCCCCC(=O)N(O)C1CC(=O)N(c2ccc(F)cc2)C1=O (stereo not given) | 38 | i | i | i | i | i | 44
COc1ccc(Cl)cc1NS(=O)(=O)c1cccc(C(=O)NC2CCN(Cc3ccccc3)CC2)c1 | 48 | i | i | nt | nt | 17 | i
COc1ccccc1CNc1nc(Nc2cccc(-c3cnco3)c2)c2sccc2n1 | 48 | i | nt | nt | nt | i | i
O=C(CSc1cc(Cl)ccc1Cl)N/N=C/c1ccc[nH]1 | 56 | nt | nt | nt | nt | i | 38
C=CCN1C(=O)[C@@H](CC(=O)NCCc2ccccc2OC)[C@]2(C(=O)OCC)CCCCC/C=C/12 | i | nt | nt | nt | nt | nt | nt
CCOC(=O)C(NC(=O)c1ccccc1)(Nc1cccc(C)n1)C(F)(F)F (stereo not given) | 39.5 | i | i | i | i | i | i
CN1CC(=O)N2[C@@H](C[C@]3(c4c[nH]c5ccccc45)c4ccccc4N(S(=O)(=O)c4ccccc4)[C@H]23)C1=O | i | nt | nt | nt | nt | nt | nt
CCCn1nc(C(=O)Nc2ccc3nc(N4CCOCC4)sc3c2)ccc1=O | 43 | i | i | i | i | i | i
O=C(CSc1nc2ccccc2nc1N1CCCCC1)N1CCN(C(c2ccccc2)c2ccc(Cl)cc2)CC1 (stereo not given) | i | nt | nt | nt | nt | nt | nt
C=CCn1c(SCC(=O)Nc2sccc2C(N)=O)nc2sc(CC)cc2c1=O | 41.6 | i | i | i | i | i | i
CCOc1ccc(Nc2nc(NCC3CCCO3)c3ccccc3n2)cc1 (stereo not given) | 60 | i | 71 | i | i | i | 43
CCCCOCCCNC(=O)C[C@H]1C[C@@]2(C(=O)OC)C(=C[C@H](C(C)(C)C)O[C@@H]2C)N(Cc2cccc3ccccc23)C1=O | i | nt | nt | nt | nt | nt | nt
